Data on 38 compounds can be found in PubChem BioAssay (NCI).

This is part of a sample that, as a whole, favours compounds with a hit. Of some 83,000 tested, about 20% had one in any assay.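 Negative percent growth values reflect cell death: -40 means 40% of the cells present at the start died, and -100 means all died.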 A number with no mark means an inactive call. Activity calls are given as the source filed them. The calls were made as follows: active = growth percent below 10; inactive = the rest.

The subject of one test is SW-620 colon. In words: NCI-60 one-dose screen, 48 h (100 = growth as untreated, 0 = no growth, -100 = all killed). The settings on record: 10 µM unless noted.
Turning to `COc1c(B(O)O)cc(F)cc1-c1nc2c(F)cc3[nH]ncc3c2c2c1CCCC2`, the growth was 0.792% (active).
Consider `CC1=C(C(=O)Nc2ccccc2)C(c2cccc(Cl)c2Cl)n2c(nc3ccccc32)N1` (stereo unspecified), for which the growth was 56.5%.
As to `COc1ccccc1NC(=O)c1ccc(NC(=O)CCl)s1`, the growth is -18.5% (active).
Regarding `O=C(CSc1nc2sc3c(c2c(=O)n1-c1ccc(Cl)cc1)CCCC3)NNC(=O)c1ccc(Br)cc1`, the growth was 76.1%.
`O=C1CCC(N2C(=O)c3cccc(NCCOCCOCCOCCC(=O)NCCCC(=O)NC(c4ccc5c(c4)OCO5)c4cc(Cl)c5cccnc5c4O)c3C2=O)C(=O)C1` (stereo unspecified): the growth is 39%.
For the compound `NCCCCn1c(SCCc2c[nH]c3ccccc23)nnc1-c1ccc2ccccc2n1`, the growth was -73.1% (active).
Regarding `CCCSc1nnc(-c2sc3nc4ccccc4n3c2C)o1`, the growth is 108%.
Same read-out and setting: for `Cc1ccc2c(c1)/C(=C/C(=O)c1cc3ccccc3oc1=O)C(=O)N2` the value was -94.7% (active); for `Cn1cc(-c2cc(N)n3nc(-c4c[nH]c5ccccc45)cc3n2)c2cc(F)ccc21`, -76.8% (active).
The same measure, in the same setting: as for `COc1ccccc1/C=C/c1cccc(NC(=S)NCCCCN(C)C)c1`, the figure is 5.09% (active).
Still for that read-out and setting: as for `O=C1NC(=S)/C(=C/c2cn(-c3ccccc3)nc2-c2ccccc2)S1`, the figure is 39.3%; as for `Cc1cc(C)c2[nH]c(=O)c(C(c3nnnn3Cc3ccc4c(c3)OCO4)N3CCN(C)CC3)cc2c1` (stereo unspecified), 110%; as for `C[C@@H]1[C@H]2C[C@@H](C[C@H]1NCc1nc3ccccc3n1C1CCCCCC1)C2(C)C`, 49.6%.
As to `O=c1c(-c2nc(-c3ccccc3)c(-c3ccccc3)[nH]2)coc2ccc(F)cc12`, the growth was 51%.
Same read-out and setting: for `CN1CCc2c(sc3ncnc(N/N=C/c4cccc(Cl)c4Cl)c23)C1` the value was -36.9% (active); for `COc1ccc(N=Nc2c(N)nn3c(N)c(C#N)c(-c4ccccc4)nc23)cc1`, 66.2%.
`COc1ccc(/C=C/C(=O)c2ccc(OC)c(S(N)(=O)=O)c2)c(C(F)(F)F)c1`: the growth is 7.45% (active).
Still for that read-out and setting: as for `COc1ccc(C2=Nc3c(N)nc(N)nc3NC(c3ccc(Oc4nc(Nc5ccc(F)cc5)nc(N(C)C)n4)c(OC)c3)C2)cc1` (stereo unspecified), the figure is 76.6%.
On to `COc1ccc(NC(=O)NN2C(=O)c3ccccc3N(C)C2c2ccc(OC)cc2)cc1` (stereo unspecified), for which the growth is 100%.
Still for that read-out and setting: for `COc1nc(N)ncc1-c1ccc2ncnc(N3CCc4cc(F)c(Cl)cc43)c2c1` the value was 34.3%; for `COc1ccc(NC(=O)Nc2nc3ccc([N+](=O)[O-])cc3s2)cc1`, 15%.
As to `COc1ccc(NC(=O)N/N=C/c2c[nH]c3ccccc23)cc1`, the growth is 25%.
With `CC1=C(C(=O)Nc2ccccc2)C(c2ccc3ccccc3c2)n2c(nc3ccccc32)N1` (stereo unspecified), the growth was 9.24% (active).
As to `O=C(N/N=C/c1c[nH]c2ccccc12)Nc1ccccc1Cl`, the growth was 26.1%.
Regarding `O=C(N=Nc1c(O)[nH]c2ccc(Br)cc12)c1ccc2nc(-c3ccc(Cl)cc3)[nH]c2c1`, the growth is -37.2% (active).
The same measure, in the same setting: for `COc1ccc2c(c1)C(Sc1ccc(Br)cc1)c1c(nc(N)c(C#N)c1N)O2` (stereo unspecified) the value was 80.1%; for `C=CC(=O)N1CCN(c2ccc3nc4c(nc3c2C(F)(F)F)C(=O)c2ncccc2C4=O)CC1`, 4.1% (active); for `COc1ccc(NC(=O)CSc2nnc(-c3ccc(-c4nc5ccc(Cl)cc5[nH]4)cc3)o2)cc1`, 20.3%.
Same read-out and setting: as for `O=c1[nH]c2ccccc2cc1COc1ccc(Nc2nccc(-c3ccc(Cl)cc3)n2)cc1`, the figure is 105%; as for `Cc1ccc(C(=O)Nc2ccc(-n3ccnc3)c(C(F)(F)F)c2)cc1C#Cc1cnc2cccnn12`, 31.2%.
Still for that read-out and setting: as for `Cc1cccc(/C=C/c2ccc(NC(=S)NCCCCN(C)C)cc2)c1`, the figure is -85.3% (active); as for `N#Cc1cc(-c2ccc3ncnc(N4CCc5cc(F)c(Cl)cc54)c3c2)cnc1N`, 25.2%; as for `COc1ccc(-c2nnc3c(/C=C/c4ccc(Br)cc4)nc4ccccc4n23)cc1`, -10% (active).
For `O=C(CSc1nnc(-c2ccc(-c3nc4ccccc4[nH]3)cc2)o1)Nc1ccccc1`, the growth was 19.9%.
`NC(=O)c1ccc(-c2ccc3ncnc(N4CCc5cc(F)c(Cl)cc54)c3c2)cn1`: the growth was 94.2%.
As to `O=C(Nc1ccc(-c2ccc3c(c2)NC(=O)/C3=C\c2ccc[nH]2)cc1)Nc1ccc(Cl)c(C(F)(F)F)c1`, the growth was 27.6%.
As for `Nc1nn2c(-c3cc4cc(Br)ccc4oc3=O)ccnc2c1N=Nc1ccc(Br)cc1`, the growth is 43.2%.
For the compound `FC(F)(F)c1cc2c(Cl)ncnc2n1CCN1CCCCC1`, the growth is 34%.

The next test deals with MCF7 breast. Described as above. The settings on record: 10 µM unless noted.
Turning to `COc1c(B(O)O)cc(F)cc1-c1nc2c(F)cc3[nH]ncc3c2c2c1CCCC2`, the growth is -2.86% (active).
On the same count and under the same terms, for `CC1=C(C(=O)Nc2ccccc2)C(c2cccc(Cl)c2Cl)n2c(nc3ccccc32)N1` (stereo unspecified) the value was 24.6%; for `COc1ccccc1NC(=O)c1ccc(NC(=O)CCl)s1`, -35% (active); for `O=C(CSc1nc2sc3c(c2c(=O)n1-c1ccc(Cl)cc1)CCCC3)NNC(=O)c1ccc(Br)cc1`, 54.1%.
On the same count and under the same terms, for `O=C1CCC(N2C(=O)c3cccc(NCCOCCOCCOCCC(=O)NCCCC(=O)NC(c4ccc5c(c4)OCO5)c4cc(Cl)c5cccnc5c4O)c3C2=O)C(=O)C1` (stereo unspecified) the value was 10.9%; for `NCCCCn1c(SCCc2c[nH]c3ccccc23)nnc1-c1ccc2ccccc2n1`, -88.8% (active); for `CCCSc1nnc(-c2sc3nc4ccccc4n3c2C)o1`, 90.3%.
`Cc1ccc2c(c1)/C(=C/C(=O)c1cc3ccccc3oc1=O)C(=O)N2`: the growth was 55.9%.
In the case of `Cn1cc(-c2cc(N)n3nc(-c4c[nH]c5ccccc45)cc3n2)c2cc(F)ccc21`, the growth is -7.62% (active).
Same read-out and setting: for `COc1ccccc1/C=C/c1cccc(NC(=S)NCCCCN(C)C)c1` the value was -73.9% (active); for `O=C1NC(=S)/C(=C/c2cn(-c3ccccc3)nc2-c2ccccc2)S1`, 3.28% (active); for `Cc1cc(C)c2[nH]c(=O)c(C(c3nnnn3Cc3ccc4c(c3)OCO4)N3CCN(C)CC3)cc2c1` (stereo unspecified), 101%.
On the same count and under the same terms, for `C[C@@H]1[C@H]2C[C@@H](C[C@H]1NCc1nc3ccccc3n1C1CCCCCC1)C2(C)C` the value was 28.1%; for `O=c1c(-c2nc(-c3ccccc3)c(-c3ccccc3)[nH]2)coc2ccc(F)cc12`, 25.9%.
Consider `CN1CCc2c(sc3ncnc(N/N=C/c4cccc(Cl)c4Cl)c23)C1`, for which the growth was -39.1% (active).
As to `COc1ccc(N=Nc2c(N)nn3c(N)c(C#N)c(-c4ccccc4)nc23)cc1`, the growth is 14.5%.
In the case of `COc1ccc(/C=C/C(=O)c2ccc(OC)c(S(N)(=O)=O)c2)c(C(F)(F)F)c1`, the growth was 8.35% (active).
On the same count and under the same terms, for `COc1ccc(C2=Nc3c(N)nc(N)nc3NC(c3ccc(Oc4nc(Nc5ccc(F)cc5)nc(N(C)C)n4)c(OC)c3)C2)cc1` (stereo unspecified) the value was 38.8%.
Same read-out and setting: as for `COc1ccc(NC(=O)NN2C(=O)c3ccccc3N(C)C2c2ccc(OC)cc2)cc1` (stereo unspecified), the figure is 94.9%; as for `COc1nc(N)ncc1-c1ccc2ncnc(N3CCc4cc(F)c(Cl)cc43)c2c1`, 29.8%.
On to `COc1ccc(NC(=O)Nc2nc3ccc([N+](=O)[O-])cc3s2)cc1`, for which the growth was 0.377% (active).
In the case of `COc1ccc(NC(=O)N/N=C/c2c[nH]c3ccccc23)cc1`, the growth is 16.8%.
On the same count and under the same terms, as for `CC1=C(C(=O)Nc2ccccc2)C(c2ccc3ccccc3c2)n2c(nc3ccccc32)N1` (stereo unspecified), the figure is 9.9% (active); as for `O=C(N/N=C/c1c[nH]c2ccccc12)Nc1ccccc1Cl`, 1.71% (active).
On to `O=C(N=Nc1c(O)[nH]c2ccc(Br)cc12)c1ccc2nc(-c3ccc(Cl)cc3)[nH]c2c1`, for which the growth is -22.9% (active).
Still for that read-out and setting: as for `COc1ccc2c(c1)C(Sc1ccc(Br)cc1)c1c(nc(N)c(C#N)c1N)O2` (stereo unspecified), the figure is 61.9%; as for `C=CC(=O)N1CCN(c2ccc3nc4c(nc3c2C(F)(F)F)C(=O)c2ncccc2C4=O)CC1`, -66.8% (active).
Turning to `COc1ccc(NC(=O)CSc2nnc(-c3ccc(-c4nc5ccc(Cl)cc5[nH]4)cc3)o2)cc1`, the growth is 42.2%.
Consider `O=c1[nH]c2ccccc2cc1COc1ccc(Nc2nccc(-c3ccc(Cl)cc3)n2)cc1`, for which the growth was 91.3%.
As for `Cc1ccc(C(=O)Nc2ccc(-n3ccnc3)c(C(F)(F)F)c2)cc1C#Cc1cnc2cccnn12`, the growth is 25.1%.
The same measure, in the same setting: as for `Cc1cccc(/C=C/c2ccc(NC(=S)NCCCCN(C)C)cc2)c1`, the figure is -73.7% (active); as for `N#Cc1cc(-c2ccc3ncnc(N4CCc5cc(F)c(Cl)cc54)c3c2)cnc1N`, 4.81% (active).
Still for that read-out and setting: as for `COc1ccc(-c2nnc3c(/C=C/c4ccc(Br)cc4)nc4ccccc4n23)cc1`, the figure is 0% (active); as for `O=C(CSc1nnc(-c2ccc(-c3nc4ccccc4[nH]3)cc2)o1)Nc1ccccc1`, 72.7%; as for `NC(=O)c1ccc(-c2ccc3ncnc(N4CCc5cc(F)c(Cl)cc54)c3c2)cn1`, 37.7%.
Still for that read-out and setting: for `O=C(Nc1ccc(-c2ccc3c(c2)NC(=O)/C3=C\c2ccc[nH]2)cc1)Nc1ccc(Cl)c(C(F)(F)F)c1` the value was 3.21% (active).
As to `Nc1nn2c(-c3cc4cc(Br)ccc4oc3=O)ccnc2c1N=Nc1ccc(Br)cc1`, the growth is 39.5%.
As for `FC(F)(F)c1cc2c(Cl)ncnc2n1CCN1CCCCC1`, the growth is 52.1%.
